This note sets out measurements from PubChem BioAssay.

The nature of assay [1]: compounds binding Alexa647 anti-His antibody – biochemical, small-molecule microarray, 635 nm fluorescence, artefact control for SMM control protein annotation, primary screen (AID 1128).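 Also: score merges feature fluorescence with signal-to-noise for each printed compound spot.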 The following applies: higher = more signal.
Assay [2] concerns Human papillomavirus type 1a E7 protein (residues 1-88). The assay can be described thus: HPV1a E7 small-molecule binders, primary screen, biochemical, small-molecule microarray, residues 1-88, 635 nm (AID 1129). The settings on record: small-molecule microarray binding, fluorescence 635 nm; higher = more signal.
Assay [3] concerns the target Focal adhesion kinase 1 (Homo sapiens) (UniProt Q05397). The assay can be described thus: PTK2 protein binding on printed compound slides – biochemical, small-molecule microarray, 635/667 nm fluorescence, BSA, DTT, primary screen (AID 1130).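 Also: composite of spot emission at 667 nm and signal to noise over triplicate slides.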 The following applies: 635 nm fluorescence, higher = more signal.
Assay [4] deals with Fibrinogen (Alexa647-labelled). The assay can be described thus: Alexa647-fibrinogen binding to printed small molecules – biochemical, small-molecule microarray, 635/667 nm fluorescence, artefact control for SMM control-protein annotation, profiling panel (AID 1131).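 Also: z-score merges 667 nm fluorescence with per-spot signal-to-noise over triplicate slides.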 The following applies: fibrinogen-A647 binding fluorescence, higher = more signal.
For assay [5], the target named is Follistatin (Homo sapiens) (UniProt P19883). The assay can be described thus: FST protein binding to printed compounds – biochemical, small-molecule microarray, 635/667 nm fluorescence, primary screen (AID 1132). The settings on record: 635 nm fluorescence, higher = more signal.
Assay [6] addresses Fibroblast growth factor 2 (Homo sapiens) (UniProt P09038). The assay can be described thus: basic fibroblast growth factor binding to printed compounds – biochemical, small-molecule microarray, 635/667 nm fluorescence, primary screen (AID 1133). The following applies: FGF2, fluorescence 635/667, higher = more signal.
Assay [7] is described as follows: JC-1 mitochondrial potential readout, lung cancer cells – cell-based, A549, JC-1 fluorescence, basal, 24 h, 100 nL, profiling panel (AID 1138).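 Also: A549 lung adenocarcinoma cells under basal conditions with no added stimulus; test concentration not given here.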 The following applies: higher = more signal.
A further assay relates to Lefty1. The assay can be described thus: Lefty1 protein binding to printed compounds – biochemical, small-molecule microarray, 635/667 nm fluorescence, primary screen (AID 1139). The settings on record: fluorescence 635/667, higher = more signal.
The subject of assay [8] is wheat germ agglutinin (Triticum aestivum), Alexa647-labelled. The assay can be described thus: Alexa647-WGA lectin binding to printed small molecules – biochemical, small-molecule microarray, 635/667 nm fluorescence, artefact control for SMM control-protein annotation, profiling panel (AID 1140).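 Also: score merges 667 nm feature emission with signal to noise over triplicate slides.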 The settings on record: WGA-A647 binding, 635 nm fluorescence, higher = more signal.

Assay [9] addresses Luciferin 4-monooxygenase (Photinus pyralis) (UniProt P08659). The assay can be described thus: inhibition of purified Photinus pyralis luciferase – biochemical, luminescence, purified enzyme, 2006 set, primary screen (AID 1141).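 Also: cell-free assay with purified firefly luciferase at 100 ng per well in PBS; test concentration not given here.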 The settings on record: purified firefly luciferase, SteadyGlo luminescence, 30 min; higher = more signal, called active from +8 up or from −8 down.
In assay [10] the test system is Wnt5a (protein binding on small-molecule microarray). The assay can be described thus: small molecules binding Wnt5a protein – biophysical, small-molecule microarray, 635/667 nm fluorescence, primary screen (AID 1142).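 Also: fluorescence read at 667 nm with signal to noise per printed feature.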 The settings on record: 635 nm fluorescence, higher = more signal.
A short description of assay [11]: ATP-based viability of Huh7 replicon cells – cell-based, CellTiter-Glo luminescence, basal, 48 h, cytotoxicity control for HCV replication inhibitor project, primary screen (AID 1143).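 Also: Huh7 hepatoma cells carrying a hepatitis C replication reporter with no stimulus; test concentration not given here.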 The following applies: higher = more signal, called active from +8 up or from −8 down.
Assay [12] is described as follows: Pseudomonas biofilm growth suppression – PAO1 strain, BacTiter-Glo luminescence, LB-PBS, primary screen (AID 1144). The following applies: P. aeruginosa PAO1 biofilm, 12 h, higher = more signal.
Assay [13] can be described thus: basal CRE-LacZ reporter activity in PC12 – cell-based, unstimulated, primary screen (AID 1145). The following applies: no forskolin, luminescence, 4.5 h, higher = more signal, called active from +8 up or from −8 down.
Assay [14] can be described thus: forskolin-driven CRE-LacZ activity in PC12 – cell-based, CRE-LacZ reporter, forskolin-stimulated, primary screen (AID 1146).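 Also: PC12 cells with 6xCRE LacZ reporter stimulated by forskolin 10 µM; beta-galactosidase reporter signal reflecting CREB driven transcription.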 The following applies: luminescence, 4.5 h, higher = more signal, called active from +8 up or from −8 down.
For assay [15], the target named is Streptavidin (Streptomyces avidinii) (UniProt P22629). The assay can be described thus: compounds binding control protein streptavidin – biophysical, small-molecule microarray, 635/667 nm fluorescence, artefact control for SMM compound annotation, primary screen (AID 1147).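 Also: signal reflects streptavidin binding to arrayed compounds as a control protein.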 The following applies: higher = more signal.
The nature of assay [16]: probe aInhba binding on compound microarray – biochemical, small-molecule microarray, 635/667 nm fluorescence, primary screen (AID 1148).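 Also: score merges 667nm spot fluorescence with signal-to-noise for antibody binding to printed compounds.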 The settings on record: higher = more signal.
The target in assay [17] is Torsin-1A (Homo sapiens) (UniProt O14656). The assay can be described thus: TOR1A wild-type binding on microarray – cell lysate, small-molecule microarray, lysate, 635/667 nm, primary screen (AID 1149). The settings on record: COS7 hTOR1A-WT lysate, 635 nm fluorescence, higher = more signal.
The target is the same in assay [18]. The assay can be described thus: torsin A mutant lysate binding on microarrays – cell lysate, small-molecule microarray, COS7 lysate, 635/667 nm fluorescence, primary screen (AID 1150).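 Also: score pools 667 nm emission and signal to noise measuring lysate protein binding.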 The settings on record: COS7 hTOR1A mutant lysate, 635 nm fluorescence, higher = more signal.
The subject of assay [19] is Sonic hedgehog protein (Shh). The assay can be described thus: Sonic hedgehog microarray binding compounds – biochemical, small-molecule microarray, 635/667 nm fluorescence, primary screen (AID 1151).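 Also: Shh protein binding to compounds spotted on small-molecule microarray slides; score combines spot fluorescence intensity with signal-to-noise across triplicate slides.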 The settings on record: 635 nm fluorescence, higher = more signal.

The source made the active and inactive calls. Unless noted, no rule for the calls is given here.

Sequence of Fibroblast growth factor 2 (Homo sapiens) (P09038 whole entry, looked up): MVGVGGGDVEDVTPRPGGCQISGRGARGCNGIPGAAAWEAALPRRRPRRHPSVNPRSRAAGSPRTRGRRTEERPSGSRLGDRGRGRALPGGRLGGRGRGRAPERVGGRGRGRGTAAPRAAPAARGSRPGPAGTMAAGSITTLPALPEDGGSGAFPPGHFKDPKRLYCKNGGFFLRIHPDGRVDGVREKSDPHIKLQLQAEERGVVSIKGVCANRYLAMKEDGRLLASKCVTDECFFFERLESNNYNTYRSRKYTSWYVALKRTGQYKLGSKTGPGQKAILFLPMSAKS
Sequence of Torsin-1A (Homo sapiens) (O14656 whole entry, looked up): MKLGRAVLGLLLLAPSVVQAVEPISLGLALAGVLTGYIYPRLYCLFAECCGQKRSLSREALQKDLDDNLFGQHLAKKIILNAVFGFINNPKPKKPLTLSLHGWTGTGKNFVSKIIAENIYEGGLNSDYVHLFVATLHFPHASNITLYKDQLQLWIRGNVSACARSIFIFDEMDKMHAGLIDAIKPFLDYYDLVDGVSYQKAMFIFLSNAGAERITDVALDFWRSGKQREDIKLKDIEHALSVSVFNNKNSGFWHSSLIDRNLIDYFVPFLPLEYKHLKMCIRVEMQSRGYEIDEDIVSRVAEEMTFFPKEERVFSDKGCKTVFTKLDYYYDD
Sequence of Luciferin 4-monooxygenase (Photinus pyralis) (P08659 whole entry, looked up): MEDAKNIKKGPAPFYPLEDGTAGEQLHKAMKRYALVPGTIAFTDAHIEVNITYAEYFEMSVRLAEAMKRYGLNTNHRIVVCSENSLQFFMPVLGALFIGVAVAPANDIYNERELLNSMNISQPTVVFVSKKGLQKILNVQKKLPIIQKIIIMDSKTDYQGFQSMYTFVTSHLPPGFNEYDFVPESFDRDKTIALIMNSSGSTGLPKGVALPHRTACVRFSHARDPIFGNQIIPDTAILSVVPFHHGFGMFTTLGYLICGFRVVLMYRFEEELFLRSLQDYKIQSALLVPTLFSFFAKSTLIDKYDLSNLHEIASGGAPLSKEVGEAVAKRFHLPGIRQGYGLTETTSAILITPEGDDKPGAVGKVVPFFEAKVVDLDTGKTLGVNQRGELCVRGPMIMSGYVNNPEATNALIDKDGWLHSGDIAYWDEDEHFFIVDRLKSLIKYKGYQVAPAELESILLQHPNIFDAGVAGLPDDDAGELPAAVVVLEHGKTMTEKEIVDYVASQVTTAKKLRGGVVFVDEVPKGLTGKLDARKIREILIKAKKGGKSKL
Sequence of Streptavidin (Streptomyces avidinii) (P22629 whole entry, looked up): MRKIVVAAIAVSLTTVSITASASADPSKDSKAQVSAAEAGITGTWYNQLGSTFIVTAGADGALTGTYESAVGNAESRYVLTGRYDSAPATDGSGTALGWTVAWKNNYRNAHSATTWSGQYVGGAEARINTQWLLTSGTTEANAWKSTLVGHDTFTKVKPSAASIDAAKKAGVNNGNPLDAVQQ
Sequence of Focal adhesion kinase 1 (Homo sapiens) (Q05397 whole entry, looked up): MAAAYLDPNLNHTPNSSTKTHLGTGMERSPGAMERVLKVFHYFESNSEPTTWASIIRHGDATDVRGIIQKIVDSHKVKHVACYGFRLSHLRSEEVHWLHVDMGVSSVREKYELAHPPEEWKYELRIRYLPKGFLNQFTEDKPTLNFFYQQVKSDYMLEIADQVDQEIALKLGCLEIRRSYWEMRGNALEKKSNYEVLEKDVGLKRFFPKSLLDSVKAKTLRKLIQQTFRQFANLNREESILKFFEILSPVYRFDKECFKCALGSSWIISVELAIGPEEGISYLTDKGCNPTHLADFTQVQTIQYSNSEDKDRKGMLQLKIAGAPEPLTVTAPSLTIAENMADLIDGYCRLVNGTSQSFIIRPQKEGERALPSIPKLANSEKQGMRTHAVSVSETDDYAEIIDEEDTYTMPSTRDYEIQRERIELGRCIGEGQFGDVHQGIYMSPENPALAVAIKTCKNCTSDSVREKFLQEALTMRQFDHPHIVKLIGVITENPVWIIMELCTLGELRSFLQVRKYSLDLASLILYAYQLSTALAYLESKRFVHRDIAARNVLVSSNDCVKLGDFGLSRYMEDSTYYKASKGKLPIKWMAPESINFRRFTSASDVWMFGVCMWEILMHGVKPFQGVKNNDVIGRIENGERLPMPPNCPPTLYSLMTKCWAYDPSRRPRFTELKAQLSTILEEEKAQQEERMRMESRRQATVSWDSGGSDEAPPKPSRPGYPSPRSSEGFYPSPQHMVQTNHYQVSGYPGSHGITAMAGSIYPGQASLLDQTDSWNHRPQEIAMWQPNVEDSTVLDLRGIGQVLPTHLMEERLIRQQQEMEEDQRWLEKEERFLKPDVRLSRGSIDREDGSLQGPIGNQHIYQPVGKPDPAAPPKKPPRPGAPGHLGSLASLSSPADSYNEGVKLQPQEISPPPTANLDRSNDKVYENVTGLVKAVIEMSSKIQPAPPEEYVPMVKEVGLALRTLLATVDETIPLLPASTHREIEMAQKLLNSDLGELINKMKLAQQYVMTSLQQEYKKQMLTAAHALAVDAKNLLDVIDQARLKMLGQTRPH
Sequence of Follistatin (Homo sapiens) (P19883 whole entry, looked up): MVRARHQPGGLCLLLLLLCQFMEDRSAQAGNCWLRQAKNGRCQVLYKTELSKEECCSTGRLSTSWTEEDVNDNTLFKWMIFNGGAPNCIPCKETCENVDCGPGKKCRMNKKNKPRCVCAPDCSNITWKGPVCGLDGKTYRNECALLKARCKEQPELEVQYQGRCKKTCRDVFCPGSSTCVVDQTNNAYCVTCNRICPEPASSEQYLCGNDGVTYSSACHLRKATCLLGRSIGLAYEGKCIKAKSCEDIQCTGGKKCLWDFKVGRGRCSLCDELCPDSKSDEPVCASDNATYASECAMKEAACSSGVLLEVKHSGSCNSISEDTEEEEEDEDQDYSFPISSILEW

As for `CO[C@H]1O[C@H](CO)[C@@H](OC(=O)Nc2ccc(C(F)(F)F)cc2)[C@H](OC(=O)Nc2ccc3c(c2)OCO3)[C@H]1OC(=O)Nc1ccc2c(c1)OCO2`, the composite z-score in assay [1] turned out to be 2.97; in [2], 1.17; in [3], 1.33; in assay [4], 0.806; in assay [5], 0.977; in assay [6], 0.395. Moreover, the composite z-score with Lefty1 turned out to be 0.871; in assay [8], 1.07; in assay [10] it was 0.259; in assay [15] it was 0.656; in [16], 0.234; with Torsin-1A (Homo sapiens) [17], 0.201. Moreover, the composite z-score in the assay with Torsin-1A (Homo sapiens) [18] worked out at 0.746; in [19] it was 0.99. In addition, the z-score is -1.16 in [7]; -7.72 (inactive) in assay [9]; -4.23 (inactive) in [11]; 0.558 (inactive) in [12]; 1.54 (inactive) in assay [13]; 1.38 (inactive) in assay [14].
With `CC(C)CNC(=O)[C@@]1(c2ccc([N+](=O)[O-])cc2)CC(=O)N(C2CCCCC2)[C@@H]1c1ccc(CO)cc1I`, the composite z-score in assay [1] was -0.423; in assay [2], 0.676; in assay [3], 0.295; in assay [4], -0.106; in assay [5], -0.0906; in assay [6] it was 0.669. Moreover, the composite z-score in the assay on Lefty1 is -0.411; in assay [8], 1.15; in assay [10], -0.067; in assay [15] it was -0.018; in [16], 0.0633; in the assay with Torsin-1A (Homo sapiens) [17], -0.149. The composite z-score with Torsin-1A (Homo sapiens) [18] is 0.0482; in assay [19], 0.425. In addition, the z-score in [7] was 1.86; in assay [9] it was -0.712 (inactive); in assay [11], -4.13 (inactive); in assay [12], 0.363 (inactive); in [13] it was 0.324 (inactive); in [14], 1.65 (inactive).
As to `CC1CC/C=C\[C@H]2OC34C=CCN(CCN5CCOCC5)C(=O)[C@H]3N(CCO)C(=O)[C@@H]4C2C(=O)O1` (stereo not given in full), the composite z-score was 2.67 in assay [1]; -0.959 in [2]; -0.583 in assay [3]; 0.187 in assay [4]; -0.361 in assay [5]; -0.0989 in assay [6]. Moreover, the composite z-score in the assay with Lefty1 was -0.887; in [8], -0.176; in [10], -0.249; in assay [15], -0.638; in [16], -0.178; in the assay with Torsin-1A (Homo sapiens) [17], 0.161. Moreover, the values for the composite z-score (in the assay with Torsin-1A (Homo sapiens) [18]; in [19]) were 0.213 and -0.636, respectively. Moreover, the z-score in [7] was -0.213; in assay [9] it was 0.749 (inactive); in assay [11], -0.894 (inactive); in assay [12] it was 0.463 (inactive); in assay [13] it was -0.216 (inactive); in [14], -0.626 (inactive).
`O=C1O[C@@H](c2ccccc2)[C@@H](c2ccccc2)N2[C@@H](c3ccccc3OCCO)[C@]3(C(=O)Nc4ccc(C#CCCO)cc43)[C@@H](C(=O)Nc3nc4ccccc4s3)[C@H]12`: the composite z-score in [1] came out at 2.3; in assay [2], 1.21; in assay [3], 0.487; in [4], 0.956; in assay [5], 1.33; in assay [6] it was 0.737. Besides, the composite z-score was 1.55 with Lefty1; 1.23 in assay [8]; 0.559 in assay [10]; 1.39 in assay [15]; 0.269 in assay [16]; 0.515 in the assay with Torsin-1A (Homo sapiens) [17]. For the same molecule, the composite z-score with Torsin-1A (Homo sapiens) [18] came to 0.585; in assay [19] it was 1.36. Besides, the z-score was -2.04 in assay [7]; -0.778 (inactive) in assay [9]; -0.975 (inactive) in assay [11]; -0.562 (inactive) in assay [12]; -0.671 (inactive) in [13]; 0.308 (inactive) in [14].
Regarding `C[N+](C)(C)CCCC[C@@H]1NC(=O)[C@@H]2C[C@H](C(=O)O)[C@H](c3ccc(O)cc3)N2C1=O`, the composite z-score was -0.613 in assay [1]; -1.65 in assay [2]; -0.975 in [3]; -1.21 in assay [4]; -0.493 in assay [5]; -0.27 in assay [6]. For the same molecule, the composite z-score is 0.0501 in the assay on Lefty1; 0.213 in [8]; -0.535 in assay [10]; -1.08 in [15]; -0.103 in assay [16]; -1.07 with Torsin-1A (Homo sapiens) [17]. The results for the composite z-score (with Torsin-1A (Homo sapiens) [18]; in assay [19]) were -0.909 and -0.0334, respectively. Besides, the z-score in assay [7] is -0.264; in assay [9] it was -0.516 (inactive); in assay [11], 0.462 (inactive); in [12] it was -0.771 (inactive); in [13] it was 0.0043 (inactive); in assay [14], 0.563 (inactive).
With `COc1cc(CO)cc(I)c1O[C@H]1C=C(C(=O)NCCO)C[C@@H](N(Cc2ccc(F)cc2)C(=O)C2CCCO2)[C@@H]1O` (stereo not given in full), the composite z-score was 0.608 in assay [1]; 0.317 in assay [2]; 0.079 in [3]; 0.247 in assay [4]; 0.34 in [5]; 0.47 in [6]. Besides, the composite z-score with Lefty1 was -0.0522; in assay [8] it was 0.517; in [10] it was -0.212; in [15], -0.274; in assay [16] it was -0.227; with Torsin-1A (Homo sapiens) [17] it was -0.0326. The results for the composite z-score (with Torsin-1A (Homo sapiens) [18]; in assay [19]) were -0.0306 and 0.399, respectively. The z-score in [7] was 1.46; in assay [9] it was -0.951 (inactive); in [11], -0.457 (inactive); in [12], -0.583 (inactive); in assay [13], 0.949 (inactive); in [14], -1.24 (inactive).
With `C=C(/C(=C/C[C@@H](OC(=O)c1ccncc1)c1ccc(OCCO)cc1)c1cc(C(=O)OC)ccc1OC)C(C)C`, the composite z-score in [1] was 0.217; in assay [2], 1.19; in assay [3], -0.4; in [4] it was 0.135; in [5] it was 0.623; in [6], 0.417. The composite z-score with Lefty1 was 0.632; in assay [8], 0.592; in assay [10], 0.308; in assay [15], 0.747; in [16], -0.271; in the assay with Torsin-1A (Homo sapiens) [17] it was 0.0376. In addition, the composite z-score with Torsin-1A (Homo sapiens) [18] came to 0.266; in assay [19], 1.7. For the same molecule, the z-score in assay [7] is 0.628; in assay [9], -0.467 (inactive); in assay [11], -1.79 (inactive); in assay [12] it was -0.745 (inactive); in assay [13] it was 2.06 (inactive); in assay [14], 0.96 (inactive).
